Among all 1,300 compounds or so, about 270 (21%) were called active.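 Rule for the calls: active = dose-dependent rise or fall in viability, either side of zero, with half-maximal concentration at or below a set limit; inconclusive = flat curve at 30 to 70% viability loss, or poor fit; inactive = flat within 30% either way, or potency beyond limit.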 The list is a sample of the results. Measured potencies and affinities stand elsewhere.
Experiment: proliferation inhibition in MITF-low A375 cells – cell-based, cherry-pick samples, set 2, counter-screen for MITF modulator project, dose response (AID 540335);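 note: A375 human melanoma cells which do not depend on MITF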
Settings: CellTiter-Glo ATP luminescence, 24 h; series mostly up to 35 µM

| Compound | outcome |
| --- | --- |
| O=C(/C=C\c1ccccc1)NCC(=O)N/N=C/c1ccc(O)cc1O | inactive |
| CC1CCN(CC(CS(=O)(=O)c2ccc([N+](=O)[O-])cc2)N2CCC(C)CC2)CC1 (stereo not given) | inactive |
| CCc1ccc(-c2cc(C(=O)Nn3cnnc3)c3ccccc3n2)cc1 | inactive |
| Cc1cc(C)cc(NC(=O)c2ccc([N+](=O)[O-])o2)c1 | inactive |
| O=C(CS(=O)c1ccc(C(F)(F)F)cc1[N+](=O)[O-])Oc1ccccc1 (stereo not given) | inactive |
| Cc1ccccc1-c1nc(CN2CCC(C(=O)NCCCN3CCCC(C)C3)CC2)c(C)o1 (stereo not given) | inactive |
| Cc1cc(C)c2c(N)c(C(=O)N/N=C/c3ccccc3)sc2n1 | inactive |
| Cc1cc(C)c2nc3nc(C)cc(C)c3c(N)c2c1 | inactive |
| Cc1oc(-c2ccc(Cl)cc2)nc1CN1CCC(C(=O)NCCCN2CCCC(C)C2)CC1 (stereo not given) | inactive |
| FC(F)(F)c1cc(CCN2CCNC[C@@H]2Cc2ccccc2)cc(C(F)(F)F)c1 | inactive |
| O=C(N/N=C\c1ccc([N+](=O)[O-])s1)c1cncc(Br)c1 | inactive |
| C#CCCc1ccccc1/C=[N+](/C)[O-] | inactive |
| N#C/C(=C(/O)c1ccc([N+](=O)[O-])o1)c1nc2ccccc2[nH]1 | inactive |
| O=C(COc1ccc2c(c1)CCC2)N1CCc2ccccc21 | inactive |
| O=C(CCl)N1c2ccccc2SCC1c1ccccc1 (stereo not given) | inactive |
| O=C(Cn1ncc(Cl)c(Cl)c1=O)N1CCOCC1 | inactive |
| CC(=O)Nc1ccc(S(=O)(=O)NC2=C(N3CCN(C)CC3)C(=O)c3ccccc3C2=O)cc1 | inactive |
| O=C(Nc1cnc2ccccn2c1=O)c1ccc(F)cc1 | inactive |
| CN(C)c1nc(C=C(C#N)C#N)c(Cl)n1-c1ccc(F)cc1 | inactive |
| O=[N+]([O-])c1ccc(/C=N/n2cnc3ccccc32)s1 | inactive |
| CC1CCCC(NC(=O)NC(=O)CCl)C1C (stereo not given) | inactive |
| Cc1ccc(NC(=O)Cn2ncc(Cl)c(Cl)c2=O)cc1S(=O)(=O)N1CCCCC1 | inactive |
| Cc1cc(Br)ccc1NC(=O)CNC(=O)Cn1ncc(Cl)c(Cl)c1=O | inactive |
| Cn1nnnc1Sc1ncnc2scc(-c3ccc(C#N)cc3)c12 | inactive |
| CCN1c2ccccc2NC2N=C(OC)C(c3ccccc3)C21 (stereo not given) | inactive |
| COCCN(CC(=O)NC1CCCCC1)C(=O)/C=C/C(=O)c1ccc(OC)cc1O | inactive |
| Cc1ccc(-c2c[n+](Cc3ccc(Cl)cc3)c3n2CCC3)cc1 | inactive |
| Cc1[nH]c2ccccc2c1C(=O)CCl | inactive |
| CC(C)C(CCNC1CCN(C)CC1)c1ccc(Cl)cc1 (stereo not given) | inactive |
| CCN1CCN(C2=C(NS(=O)(=O)c3ccc(Br)cc3)C(=O)c3ccccc3C2=O)CC1 | inactive |

From PubChem BioAssay AID540335 (Broad Institute, 2011)
